# The list is not random: actives were taken first. Their share in the collection is about 2.4%.
# C diff growth: blocks growth of Clostridium difficile; AID 1259249; Clostridium difficile clinical isolate growth, OD600, 24 h; stronger effect = lower value; 86,000 compounds, 0.25% hits; growth activity, negative = inhibition, % at 16 µg/mL (by protocol);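 active means mean growth activity at or below -80% and every replicate also at or below -80%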;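 further: 0% = DMSO wells and -100% = levofloxacin 16 µg/mL wells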
# Pf Dd2 inh: P. falciparum Dd2 growth inhibition | SYBR Green, 72 h; stronger effect = lower value | activity change, % at 10 µM | 94,000 compounds, 2.3% hits; in the data active means activity change below about -80%
# Active calls of the source: *; nt = no result shown; ! = not active in a repeat.
SMILES,C diff growth,Pf Dd2 inh
C[C@@H]1CCCCO[C@H](CN(C)Cc2ccccc2)[C@H](C)CN([C@@H](C)CO)C(=O)c2cc(NC(=O)c3ccccc3)ccc2O1,-3.2,-46.6
C[C@@H]1CN([C@H](C)CO)C(=O)c2cc(NS(=O)(=O)c3cccs3)ccc2O[C@@H](C)CCCCO[C@@H]1CN(C)S(=O)(=O)c1ccc(F)cc1,19.0,-89.5*
C[C@@H](NC(=O)C[C@H]1CC[C@H]2[C@@H](COC[C@@H](O)CN2Cc2cc(F)ccc2F)O1)c1ccccc1,4.0,11.3
C[C@@H]1CN([C@H](C)CO)C(=O)c2cc(NC(=O)Nc3ccc(F)cc3)ccc2O[C@@H](C)CCCCO[C@H]1CN(C)S(=O)(=O)c1ccccc1,3.8,-75.8
C[C@@H]1CN([C@H](C)CO)C(=O)c2cc(C#Cc3cccc(F)c3)cnc2O[C@@H]1CN(C)C(=O)c1ccccc1F,-5.7,-81.2*
COCC(=O)N1[C@H](C#N)[C@@H](c2ccccc2-c2cccc(C)c2)[C@@H]1CO,-4.7,21.1
COc1ccc(NC(=O)N(C)C[C@H]2Oc3cc(-c4ccc(C)cc4)ccc3S(=O)(=O)N([C@H](C)CO)C[C@@H]2C)cc1,2.2,-79.9
Cc1ccccc1S(=O)(=O)N1C[C@@H]2N[C@H](C1)C2c1ccc(-c2ccc(C(=O)N(C)C)cc2)cc1 (stereo not given in full),-15.6,-24.4
Cc1cccc(S(=O)(=O)N2C[C@@H]3N[C@H](C2)C3c2ccc(-c3ccncc3)cc2)c1 (stereo not given in full),-15.8,-80.0
COc1ccccc1-c1ccc2c(c1)O[C@@H](CN(C)S(=O)(=O)c1ccc(F)cc1)[C@H](C)CN([C@@H](C)CO)S2(=O)=O,1.1,-82.1*
O=C(C[C@@H]1CC[C@@H](NC(=O)C2CC2)[C@@H](CO)O1)NCC1CC1,-0.7,nt
O=C(C[C@@H]1CC[C@H]2[C@@H](COC[C@H](O)CN2C(=O)Nc2ccc(Cl)c(Cl)c2)O1)NCc1ccc(F)cc1,-83.7*,8.0
CC(C)NC(=O)Nc1ccc2c(c1)CC(=O)N([C@H](C)CO)C[C@H](C)[C@@H](CN(C)Cc1ccc(Cl)c(Cl)c1)O2,27.0,-31.3
C[C@H](CO)N1C[C@H](C)[C@@H](CN(C)C(=O)Nc2cccc3ccccc23)Oc2ccc(NC(=O)Nc3ccc(C(F)(F)F)cc3)cc2CC1=O,15.4,-84.8*
CCCN(C)C[C@@H]1OCCCC[C@@H](C)Oc2ccc(NS(=O)(=O)c3ccc(C)cc3)cc2C(=O)N([C@H](C)CO)C[C@@H]1C,2.4,-46.0
Cc1ccc(S(=O)(=O)Nc2ccc3c(c2)C(=O)N([C@@H](C)CO)C[C@H](C)[C@H](CN(C)Cc2ccccc2)OCCCC[C@H](C)O3)cc1,2.2,-55.3
CN1CCN(C(=O)C[C@H]2C[C@H]3c4cc(NC(=O)Nc5ccccc5)ccc4O[C@H]3[C@@H](CO)O2)CC1,1.0,-19.1
O=C(C[C@H]1CC[C@@H]2[C@H](COC[C@H](O)CN2Cc2nccs2)O1)NCc1ccc(Oc2ccccc2)cc1,6.0,2.2
CCCN(C)C[C@H]1Oc2cc(C#Cc3cccnc3)ccc2S(=O)(=O)N([C@H](C)CO)C[C@H]1C,-4.3,-88.9*
COc1ccc(CN(C)C[C@@H]2Oc3c(NC(=O)C4CCCCC4)cccc3C(=O)N([C@@H](C)CO)C[C@@H]2C)cc1,13.1,-4.3
O=C(NCC[C@H]1CC[C@H](NC(=O)C2CCCC2)[C@H](CO)O1)c1ccc(F)cc1,2.0,5.6
COCC(=O)N1CCC2(CC1)CN(Cc1ccc3c(c1)OCO3)[C@@H](CO)c1c2c2ccc(OC)cc2n1C,48.0,-70.7
CN1CCN(C(=O)C[C@@H]2CC[C@H]3[C@@H](COC[C@H](O)CN3CC3CC3)O2)CC1,-3.8,1.8
CO[C@@H]1CN(C)C(=O)c2ccc(NC(=O)NC(C)C)cc2OC[C@@H](C)N(Cc2ccccc2)C[C@H]1C,-8.3,-85.0*
C[C@H](CO)N1C[C@H](C)[C@@H](CN(C)Cc2ccc(C(F)(F)F)cc2)Oc2ccc(NS(=O)(=O)c3cn(C)cn3)cc2CC1=O,-2.7,-0.5
SMILES,C diff growth,Pf Dd2 inh
C[C@@H]1CN([C@@H](C)CO)C(=O)c2cc(NC(=O)c3ccccc3)ccc2O[C@@H](C)CCCCO[C@@H]1CN(C)S(=O)(=O)c1ccc(Cl)cc1,13.8,-86.4*
C[C@@H]1CCCCO[C@@H](CN(C)C(=O)Nc2ccccc2)[C@@H](C)CN([C@H](C)CO)C(=O)c2cc(NS(=O)(=O)c3ccc(F)cc3)ccc2O1,1.7,11.3
COc1ccc(S(=O)(=O)Nc2cccc3c2O[C@@H](CN(C)Cc2ccc(C(=O)Nc4ccccc4N)cc2)[C@@H](C)CN([C@H](C)CO)C3=O)cc1,5.1,-75.7
C[C@H]1CCCCO[C@@H](CN(C)S(=O)(=O)c2ccccc2)[C@@H](C)CN([C@@H](C)CO)C(=O)c2cc(NC(=O)c3ccccc3)ccc2O1,nt,-67.7
CNC[C@H]1Oc2ncc(C3=CCCC3)cc2C(=O)N([C@@H](C)CO)C[C@H]1C,nt,6.9
N#C[C@@H]1[C@@H](c2ccccc2-c2ccccc2F)[C@H](CO)N1C(=O)C1CC1,-9.5,-87.9*
C[C@H]1CN([C@@H](C)CO)C(=O)c2c(c3ccccc3n2C)-c2ccccc2CO[C@@H]1CN(C)S(=O)(=O)c1ccccc1,nt,-79.2
CO[C@H]1CN(C)C(=O)c2ccc(NC(=O)c3cc(C)on3)cc2OC[C@@H](C)N(CC2CC2)C[C@@H]1C,nt,-1.8
COc1cccc(S(=O)(=O)N(C)C[C@@H]2Oc3cc(C4=CCCCC4)ccc3S(=O)(=O)N([C@@H](C)CO)C[C@@H]2C)c1,16.5,-19.3
C[C@@H]1CCCCO[C@H](CN(C)Cc2ccc(Cl)c(Cl)c2)[C@@H](C)CN([C@@H](C)CO)C(=O)c2cc(NC(=O)c3ccccc3)ccc2O1,22.1,-89.8*
C[C@@H]1CCCCO[C@H](CN(C)C(=O)Nc2ccc3c(c2)OCO3)[C@@H](C)CN([C@@H](C)CO)C(=O)c2cc(NC(=O)Cc3ccccc3)ccc2O1,4.1,-65.7
CCCNC(=O)Nc1ccc2c(c1)C(=O)N(C)[C@@H]1CC[C@@H](CC(=O)O)O[C@H]1CO2,-3.9,-19.3
COc1ccc2c3c(n(C)c2c1)[C@H](CO)N(C)CC31CN(S(=O)(=O)c2cn(C)cn2)C1,4.0,9.3
CC(C)CC#Cc1ccc([C@@H]2[C@@H](CO)N3C(=O)CN(C(=O)Cc4ccccc4)C[C@H]23)cc1,72.4,-37.0
C[C@@H]1CN([C@H](C)CO)C(=O)c2c(c3ccccc3n2C)-c2ccccc2CO[C@@H]1CN(C)S(=O)(=O)c1ccc(Cl)cc1,nt,-80.8*
COc1ccc(S(=O)(=O)N(C)C[C@H]2OCCCC[C@@H](C)Oc3ccc(NC(=O)Nc4ccc(C(F)(F)F)cc4)cc3C(=O)N([C@@H](C)CO)C[C@H]2C)cc1,-2.9,-84.6*
COc1ccc2c3c(n(C)c2c1)[C@H](CO)N(C(=O)C1CC1)CC31CCN(C(=O)CN(C)C)CC1,-2.7,-78.4
COc1cccc(NC(=O)C[C@H]2CC[C@@H]3[C@@H](COc4ccc(NC(C)=O)cc4C(=O)N3C)O2)c1,-7.5,-19.4
CCC(=O)N[C@@H]1CC[C@@H](CCNC(=O)Nc2ccc(C(F)(F)F)cc2)O[C@@H]1CO,nt,0.1
C[C@H]1CN([C@@H](C)CO)C(=O)c2cccc(NC(=O)c3ccncc3)c2O[C@@H]1CN(C)C(=O)NC1CCCCC1,-1.9,7.7
COc1ccc(NC(=O)Nc2ccc3c(c2)C(=O)N([C@H](C)CO)C[C@H](C)[C@H](CN(C)S(=O)(=O)c2ccc(OC)cc2)OCCCC[C@H](C)O3)cc1,-0.3,-44.7

# High-throughput results as filed in PubChem BioAssay.
